# Unmarked numbers belong to inactive results. Results filed as inconclusive are left out. The source made the active and inactive calls. Unless noted, the call rests on the fitted dose curve; in most records, active means well fitted curve in either direction with a large enough effect (not every such curve was filed as active); inconclusive means small, poorly fitted or top-dose-only effect, or another doubt; inactive means flat fitted curve, though single readings scatter.
# Experiments:
# [1] = AP1 Signaling Pathway (AID 357); conditions: ME-180 AP-1-bla reporter, EGF-induced, beta-lactamase ratio, 5 h; at 17.2 µM (top of the series) unless noted;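 further: ME-180 reporter cells stimulated with EGF at its EC50 level; on the % scale 0 is the no-effect control and ±100 the full control effect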
# In short: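 First, ME-180 AP-1-bla cells were cultured overnight at 37 °C in low-serum Opti-MEM. Next, titrated compounds with EC50 EGF were incubated 5 hours. Finally, CCF4 was added for 2.5 hours and the 460/530 nm ratio recorded.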
# [2] = NFAT Signaling Pathway (AID 444); conditions: Jurkat NFAT-bla M1, carbachol, beta-lactamase ratio, 5 h; at 17.2 µM (top of the series) unless noted;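 further: carbachol stimulus at about its EC50 of 1 µM final; on the % scale 0 is the no-effect control and ±100 the full control effect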
# In short: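 Jurkat cells carrying an NFAT-driven β-lactamase reporter and co-transfected muscarinic M1 receptor were treated with compound plus carbachol (1 uM final, an EC50 level) for 5 h at 37 °C. CCF4 loading followed for 1 h at RT; 460/530 nm ratio gave %activity.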
# [3] = Stat Signaling Pathway (AID 446); conditions: ME-180 SIE beta-lactamase reporter, IL-6 stimulated, 5 h; at 17.2 µM (top of the series) unless noted;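 further: ME-180 cervical cancer cells given 40 pM IL-6 alongside compound; SIE-controlled beta-lactamase reporter measured as 460/530 nm FRET emission ratio; on the % scale 0 is the no-effect control and ±100 the full control effect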
# In short: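 Reporter line: ME-180 cervical carcinoma, SIE-beta-lactamase. Treatment: compound with 40 pM IL-6, 5 hrs, 37 C, in low-serum OPTI-MEM with 10 mM HEPES pH 7.3. Detection: 460/530 nm fluorescence.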
# [4] = biological target: Glucocorticoid receptor (Homo sapiens) (UniProt P04150); test: GR-GFP Redistribution (AID 450;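 active means compounds whose dose series gives a full or clear partial fitted curve of increased nuclear translocation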; further: potency means the concentration at half of the fitted maximal effect)
# Chain of Glucocorticoid receptor (Homo sapiens) (P04150 whole entry, looked up): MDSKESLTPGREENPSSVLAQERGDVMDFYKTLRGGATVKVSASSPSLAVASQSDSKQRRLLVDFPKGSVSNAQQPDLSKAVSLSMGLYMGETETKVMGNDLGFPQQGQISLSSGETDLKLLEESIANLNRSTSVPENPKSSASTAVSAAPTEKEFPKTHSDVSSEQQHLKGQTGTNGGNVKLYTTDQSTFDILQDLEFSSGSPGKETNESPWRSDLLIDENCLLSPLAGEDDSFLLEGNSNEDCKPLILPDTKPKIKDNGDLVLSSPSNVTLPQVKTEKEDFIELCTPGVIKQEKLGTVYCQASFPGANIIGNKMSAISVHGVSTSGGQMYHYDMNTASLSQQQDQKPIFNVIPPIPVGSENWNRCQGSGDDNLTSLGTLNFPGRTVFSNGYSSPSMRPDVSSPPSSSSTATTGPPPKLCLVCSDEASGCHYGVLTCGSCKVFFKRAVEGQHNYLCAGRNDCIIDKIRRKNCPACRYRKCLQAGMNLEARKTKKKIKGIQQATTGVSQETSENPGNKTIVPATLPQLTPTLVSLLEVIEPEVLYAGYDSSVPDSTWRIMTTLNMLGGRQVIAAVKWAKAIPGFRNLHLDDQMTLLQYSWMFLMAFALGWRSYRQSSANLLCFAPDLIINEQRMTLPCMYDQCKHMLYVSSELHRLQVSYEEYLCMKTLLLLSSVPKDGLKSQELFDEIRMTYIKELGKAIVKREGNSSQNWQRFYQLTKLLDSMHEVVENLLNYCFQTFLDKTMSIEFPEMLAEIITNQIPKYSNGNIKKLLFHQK
Compound,"activity change, negative = inhibition [1] [%]","activity change, negative = inhibition [2] [%]","activity, negative = inhibition [3] [%]",Potency [4]
c1ccc(OCc2nn3c(-c4ccccn4)nnc3s2)cc1,-1.82,-2.83,0.158,> 20.6 µM
CC(=O)C1=C(O)C(=O)N(c2ccc(Br)cn2)C1c1ccccc1F (stereo not drawn),-1.6,1.82,-16.8,> 20.6 µM
Cc1ccc(OCC(=O)N(C)CCc2ccccn2)cc1,-3.13,5.19,6.69,> 20.6 µM
Cc1c(C2Nc3ccccc3NC3=C2C(=O)CC(C)(C)C3)cnn1C (stereo not drawn),-9.46,-5.95,14.2,> 20.6 µM
COc1cc(-c2nn3c(-c4ccco4)nnc3s2)cc(OC)c1OC,-2.59,-0.323,-1.97,> 20.6 µM
Cc1cc(=O)[nH]c(COc2ccccc2)n1,3.59,-7.86,-2.52,> 20.6 µM
O=C(CN1C(=O)c2ccccc2S1(=O)=O)c1ccccc1,9.24,-11.7,3.52,> 20.6 µM
CC1(C)Cc2c(C#N)c(SCCC#N)nc(N3CCOCC3)c2CS1,-12.8,3.6,-3.44,> 20.6 µM
Cc1c(CCC#N)c(N2CCCCC2)n2c(nc3ccccc32)c1C#N,-4.98,-11.4,10.9,> 20.6 µM
CCCOc1ccc(C2/C(=C(/O)c3ccccc3)C(=O)C(=O)N2CCCN(C)C)cc1OC (stereo not drawn),13.7,3.58,10.3,> 20.6 µM
CC(=O)Oc1ccccc1C1OCCN1C(C)=O (stereo not drawn),14.2,-10.3,17,> 20.6 µM
CS(=O)(=O)c1ccc2nc(NC(NC(=O)c3ccco3)(C(F)(F)F)C(F)(F)F)sc2c1,-11.7,21.2,-18.9,> 20.6 µM
N#Cc1nc(-c2cccs2)oc1NCCc1ccccc1,-17.4,-0.887,-12.8,> 20.6 µM
Cc1ccc(S(=O)(=O)NC(=O)NCc2ccc3c(c2)OCO3)cc1,12.9,-5.13,0.559,> 20.6 µM
O=C(O)CN(c1ccccc1)C1SC(=O)NC1=O (stereo not drawn),3.92,20.4,10.5,> 20.6 µM
Cc1ccc2cc(CNC(C)(C)C)c(=O)[nH]c2c1,2.11,-5.21,-2.54,> 20.6 µM
COc1ccc(-c2onc(C)c2-c2ccccc2)c(O)c1,-16.7,9.81,-25.2,> 20.6 µM
Cc1cccc(N)c1SC1CCCCC1O (stereo not drawn),-3.66,-1.33,2.62,> 20.6 µM
CCNC(=O)COn1c(SCC(=O)NCC)nc2ccccc2c1=O,-9.03,9.09,8.5,> 20.6 µM
Nc1nnnn1CC(=O)OCc1cccc(Br)c1,-12.9,14.6,12.3,> 20.6 µM
Cn1c(=O)[nH]c(=O)c2c1nc(N(CCO)Cc1ccccc1)n2Cc1ccccc1Cl,-1.99,-6.08,-4.12,> 20.6 µM
CC(=O)Oc1ccc2c(C)cc(=O)[nH]c2c1,8.38,-13.4,-3.86,> 20.6 µM
CCC(C(=O)Nc1nccs1)(C(F)(F)F)C(F)(F)F,0.462,11.5,-9.76,> 20.6 µM
COc1ccc(CCNc2nc3c(c(=O)n(C)c(=O)n3C)n2C)cc1OC,-2.56,3.63,-0.466,> 20.6 µM
c1cc(-c2nnc3sc(C4CCCCC4)nn23)ccn1,-28.7,-22.5,-15.8,> 20.6 µM
CC(C)(C)c1ccc(C(=O)C=[N+]=[N-])cc1,0.479,1.56,4.94,> 20.6 µM

Compound,"activity change, negative = inhibition [1] [%]","activity change, negative = inhibition [2] [%]","activity, negative = inhibition [3] [%]",Potency [4]
Cc1ccccc1NC(=O)NCCc1nc2ccccc2[nH]1,-3.68,-10.3,-7.53,> 20.6 µM
Cn1ncc(N=Cc2c(O)ccc3ccccc23)c1C(=O)N1CCOCC1,1.1,-28.4,-16.5,> 20.6 µM
CCOc1ccc(-n2c3nc4ccccc4nc3c3c(=O)n(Cc4ccco4)cnc32)cc1,-1.51,-9.2,-2.34,> 20.6 µM
COc1ccc(C2NC3=C(CCC3)C3(C#N)C(OC)(OC)N=C(N)C23C#N)cc1 (stereo not drawn),-8.29,6.55,-5.86,> 20.6 µM
COc1cccc(-c2nnc3sc(-c4ccc(Cl)cc4)nn23)c1,5.29,-1.08,11.1,> 20.6 µM
CCN(CC)CCN1C(=O)C(O)=C(C(=O)c2cccs2)C1c1ccccn1 (stereo not drawn),-0.981,9.2,-0.0775,> 20.6 µM
CCc1c(C(=O)O)[nH]c2ccc(Br)cc12,8.39,-22,-0.02,> 20.6 µM
CN1CC(=O)Nc2ccc(F)cc2C1=O,13.4,-4.14,3.5,> 20.6 µM
CCCOc1ccc(CSC(CC(=O)O)C(=O)O)cc1 (stereo not drawn),4.79,13.3,6.22,> 20.6 µM
COc1cccc(OC)c1OCCN1CCN(C(=O)c2ccco2)CC1,17.1,-6.56,11.8,> 20.6 µM
CCN(CC)S(=O)(=O)c1ccc2c(c1)c(C(=O)O)cn2C,-6.47,-1.02,1.11,> 20.6 µM
CCOc1cccc(-c2nnc3sc(COc4ccccc4)nn23)c1,-3.24,9.41,-10.6,> 20.6 µM
O=C1OC(N2CCN(C/C=C/c3ccccc3)CC2)c2ccccc21 (stereo not drawn),7.53,10.2,0.214,> 20.6 µM
Clc1ccc(-c2cn3c(n2)CCC3)cc1,4.83,-26.9,7.31,> 20.6 µM
Nc1ccc2c3c(cccc13)CC2,0.829,11.5,7.79,3.98 µM (active)
Cc1c(=O)n(OCc2c(F)cccc2F)c2ccccc2[n+]1[O-],-5.17,-0.573,2.13,> 20.6 µM
CCOc1ccc2nc(NC(NC(=O)CC)(C(=O)OC)C(F)(F)F)sc2c1 (stereo not drawn),-9.26,8.42,-8.24,> 20.6 µM
CCOC(=O)N1CCN(C2OC(=O)c3ccccc32)CC1 (stereo not drawn),0.827,27.2,25.6,> 20.6 µM
CCOC(=O)c1ccc(-n2c(=O)[nH]c3ccccc3c2=O)cc1,3.86,6.82,2.95,> 20.6 µM
CC(=O)Nc1cnc2ccccc2n1,2.26,-13.5,7.01,> 20.6 µM
COc1ccc(OC)c2c1CCC2=O,-7.3,-3.76,6.79,> 20.6 µM
Cc1cc(=O)oc2ccc(OCC(=O)N3CCc4ccccc43)cc12,2.4,-12,11.2,> 20.6 µM
Cn1c(=O)[nH]c2cc(Cl)cnc21,7.54,3.47,5.04,> 20.6 µM
CCC(NC(=O)Nc1cc(OC)c(OC)c(OC)c1)(C(F)(F)F)C(F)(F)F,-13.9,14.9,-1.91,> 20.6 µM
COC(=O)CCc1c(C)[nH]c(=S)[nH]c1=O,7.36,14.4,1.45,> 20.6 µM
Cn1c(SCC(=O)NCc2ccccc2)nc2ccccc21,-0.959,1.73,4.04,> 20.6 µM
